This is part of a sample that, as a whole, favours compounds with a hit. Of some 83,000 tested, about 20% had one in any assay.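 Step 1: grow cells in 96-well plates. Step 2: add test compound at a single concentration. Step 3: incubate 48 h. Step 4: record percent growth.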 A number with no mark means an inactive call. Calls of active or inactive are those of the source. How the source made its calls: active means growth percent below 10; inactive means the rest.
Columns and labels:
Experiment in all cases: NCI-60 one-dose screen, 48 h (100 = growth as untreated, 0 = no growth, -100 = all killed)
[1] = test system: NCI-H23 lung; details: 10 µM unless noted
[2] = test system: NCI-H226 lung; details: 10 µM unless noted
[3] = test system: NCI-H322M lung; details: 10 µM unless noted
[4] = test system: NCI-H460 lung; details: 10 µM unless noted
[5] = test system: HOP-92 NSCLC; details: 10 µM
[6] = test system: NCI-H522 lung; details: 10 µM
[7] = test system: A549/ATCC NSCLC; details: 10 µM unless noted
[8] = test system: 786-0 renal; details: 10 µM unless noted
[9] = test system: DU-145 prostate; details: 10 µM unless noted
[10] = test system: K-562 leukemia; details: 10 µM unless noted
[11] = test system: MALME-3M melanoma; details: 10 µM unless noted
[12] = test system: MDA-MB-231 breast; details: 10 µM unless noted
[13] = test system: RXF 393 renal; details: 10 µM unless noted
[14] = test system: SF-268 CNS; details: 10 µM unless noted
[15] = test system: SF-295 CNS; details: 10 µM unless noted
[16] = test system: SF-539 CNS; details: 10 µM unless noted
[17] = test system: UACC-257 melanoma; details: 10 µM unless noted
[18] = test system: M14 melanoma; details: 10 µM unless noted
[19] = test system: COLO 205 colon; details: 10 µM unless noted

## COC(c1ccccc1)C(Br)C(=O)c1ccccc1 (stereo unspecified)
[1]
  growth: 109%
[2]
  growth: 92.5%
[3]
  growth: 96.2%
[4]
  growth: 127%
[5]
  growth: 71.1%
[6]
  growth: 74.9%
[7]
  growth: 95.3%
[8]
  growth: 92.2%
[9]
  growth: 116%
[10]
  growth: 93.8%
[11]
  growth: 87.8%
[12]
  growth: 92.9%
[13]
  growth: 89.4%
[14]
  growth: 108%
[15]
  growth: 93.3%
[16]
  growth: 99.5%
[17]
  growth: 87.2%
[18]
  growth: 90.6%

## CCCCN(CCCC)CC(O)CN(CC)CC (stereo unspecified)
[1]
  growth: 99.6%
[2]
  growth: 96.3%
[3]
  growth: 97.6%
[4]
  growth: 114%
[5]
  growth: 93.4%
[6]
  growth: 95.3%
[7]
  growth: 99%
[8]
  growth: 104%
[19]
  growth: 99.3%
[9]
  growth: 113%
[10]
  growth: 92.4%
[12]
  growth: 95.8%
[13]
  growth: 104%
[14]
  growth: 106%
[16]
  growth: 108%
[17]
  growth: 105%
[18]
  growth: 95%

## Cc1c(CN(C)C)cc(C(C)C)cc1C(C)C
[1]
  growth: 102%
[2]
  growth: 93.5%
[3]
  growth: 129%
[4]
  growth: 111%
[5]
  growth: 129%
[6]
  growth: 85%
[7]
  growth: 101%
[8]
  growth: 103%
[19]
  growth: 131%
[9]
  growth: 113%
[11]
  growth: 124%
[12]
  growth: 104%
[13]
  growth: 112%
[14]
  growth: 111%
[15]
  growth: 116%
[16]
  growth: 118%
[17]
  growth: 108%
[18]
  growth: 108%

## CCCCCSc1ccc2nc(NC(=O)OCC)sc2c1
[1]
  growth: 18.5%
[2]
  growth: 21.7%
[3]
  growth: 41.3%
[4]
  growth: 10.5%
[5]
  growth: 31.7%
[6]
  growth: 20.8%
[7]
  growth: 34.6%
[8]
  growth: 33.6%
[9]
  growth: 22.8%
[10]
  growth: 15.9%
[11]
  growth: 42.2%
[12]
  growth: 26.4%
[13]
  growth: 7.13% (active)
[14]
  growth: 50.8%
[15]
  growth: 6.93% (active)
[16]
  growth: -12.1% (active)
[17]
  growth: 67.4%
[18]
  growth: 11.9%

## Cn1c2c(cc(S(=O)(=O)c3ccccc3)c1=O)CCc1c-2cnn1-c1ccc(Cl)cc1
[1]
  growth: 69.7%
[2]
  growth: -14.8% (active)
[3]
  growth: 38.9%
[4]
  growth: 20.3%
[5]
  growth: -34.2% (active)
[6]
  growth: -11.3% (active)
[7]
  growth: 8.48% (active)
[19]
  growth: 77.5%
[9]
  growth: 8.78% (active)
[10]
  growth: 39.8%
[11]
  growth: -70.7% (active)
[12]
  growth: 31.3%
[13]
  growth: 2.65% (active)
[14]
  growth: 32.9%
[15]
  growth: -4.18% (active)
[16]
  growth: -19% (active)
[17]
  growth: 11.7%
[18]
  growth: 64%

## Nc1ncn([C@@H]2O[C@H](CO)[C@@H](O)C2(F)F)c(=O)n1
[1]
  growth: 30.6%
[2]
  growth: 52.3%
[3]
  growth: 70%
[4]
  growth: 9.34% (active)
[5]
  growth: 34.3%
[6]
  growth: 86.9%
[7]
  growth: 37.9%
[8]
  growth: 26.3%
[9]
  growth: 43.5%
[10]
  growth: 65.7%
[11]
  growth: 67.9%
[12]
  growth: 80%
[13]
  growth: 45%
[14]
  growth: 65.4%
[15]
  growth: 77.9%
[16]
  growth: 22.3%
[17]
  growth: 77.5%
[18]
  growth: 15.6%

## CCOC(=O)C1C(=O)C(=O)N(C(C)C)C1C(=O)OCC (stereo unspecified)
[1]
  growth: 97.3%
[2]
  growth: 100%
[3]
  growth: 104%
[4]
  growth: 106%
[5]
  growth: 83%
[6]
  growth: 118%
[8]
  growth: 107%
[19]
  growth: 118%
[9]
  growth: 113%
[10]
  growth: 108%
[11]
  growth: 92.4%
[12]
  growth: 103%
[13]
  growth: 105%
[14]
  growth: 99.3%
[15]
  growth: 98.2%
[16]
  growth: 99.8%
[17]
  growth: 86.7%
[18]
  growth: 111%

## Cn1cnc2nc[nH]c2c1=S
[1]
  growth: 98.7%
[2]
  growth: 98.2%
[3]
  growth: 101%
[4]
  growth: 108%
[5]
  growth: 75.2%
[6]
  growth: 86.5%
[8]
  growth: 101%
[19]
  growth: 116%
[9]
  growth: 112%
[10]
  growth: 103%
[11]
  growth: 98.8%
[12]
  growth: 96.3%
[13]
  growth: 110%
[14]
  growth: 107%
[15]
  growth: 99.4%
[16]
  growth: 110%
[17]
  growth: 96.5%
[18]
  growth: 105%

## Cc1cc2c(-c3nc4ccccc4n3C)c(O)c(O)cc2c(O)c1-c1c(C)cc2c(-c3nc4ccccc4n3C)c(O)c(O)cc2c1O
[1]
  growth: 24.7%
[2]
  growth: 68.1%
[3]
  growth: 73%
[4]
  growth: 7.3% (active)
[6]
  growth: 41.4%
[7]
  growth: 26.7%
[8]
  growth: 76%
[19]
  growth: 4.14% (active)
[9]
  growth: 43.5%
[10]
  growth: 37.5%
[11]
  growth: 86.1%
[12]
  growth: 57.3%
[13]
  growth: 62.7%
[14]
  growth: 38.5%
[15]
  growth: 26%
[16]
  growth: 22.1%
[17]
  growth: 82.9%
[18]
  growth: 34.9%

## O=C(N/N=C/c1cc(Cl)ccc1O)C(=O)N/N=C/c1cc(Cl)ccc1O
[1]
  growth: 80%
[2]
  growth: 74.9%
[3]
  growth: 61.6%
[4]
  growth: 34.8%
[6]
  growth: 62.7%
[7]
  growth: 52.6%
[8]
  growth: 65.2%
[19]
  growth: 75.2%
[9]
  growth: 71.1%
[10]
  growth: 51.9%
[11]
  growth: 80.1%
[12]
  growth: 76.5%
[13]
  growth: 80.3%
[14]
  growth: 56.5%
[15]
  growth: 52.2%
[16]
  growth: 57.3%
[17]
  growth: 69.6%
[18]
  growth: 78.6%

## COc1cc2ncnc(-n3ncc4cc(NC(=O)Nc5ccc(Cl)c(Cl)c5)ccc43)c2cc1OC
[1]
  growth: -54% (active)
[2]
  growth: -63.4% (active)
[3]
  growth: -46.1% (active)
[4]
  growth: -53.9% (active)
[5]
  growth: -57.2% (active)
[6]
  growth: 1.38% (active)
[7]
  growth: 0.341% (active)
[8]
  growth: -43.4% (active)
[9]
  growth: 1.5% (active)
[10]
  growth: 10.7%
[11]
  growth: -44.3% (active)
[12]
  growth: -74.3% (active)
[13]
  growth: -86.7% (active)
[14]
  growth: -34.8% (active)
[15]
  growth: -66.8% (active)
[16]
  growth: -70.6% (active)
[17]
  growth: -10.3% (active)
[18]
  growth: -41% (active)

## O=C(N/N=C\c1ccc(-c2ccc(Br)cc2)o1)c1cc2oc(-c3cccc(C(F)(F)F)c3)cc2[nH]1
[1]
  growth: 96.8%
[2]
  growth: 106%
[3]
  growth: 70.6%
[4]
  growth: 91.5%
[5]
  growth: 111%
[6]
  growth: 122%
[7]
  growth: 38.3%
[19]
  growth: 107%
[9]
  growth: 126%
[10]
  growth: 90.2%
[11]
  growth: 97.1%
[12]
  growth: 111%
[14]
  growth: 87.7%
[16]
  growth: 97.9%
[17]
  growth: -48.2% (active)
[18]
  growth: 117%

## CC(C)OC(=O)[C@H](C)N[P@@](=O)(OC[C@@]1(C)O[C@@H](n2cc(F)c(N)nc2=O)C[C@@H]1O[P@](=O)(N[C@@H](C)C(=O)OC(C)C)Oc1ccccc1)Oc1ccccc1
[1]
  growth: 94.4%
[2]
  growth: 96.4%
[3]
  growth: 102%
[4]
  growth: 28.7%
[5]
  growth: 85.1%
[6]
  growth: 85.6%
[7]
  growth: 92.2%
[8]
  growth: 104%
[9]
  growth: 103%
[11]
  growth: 91.1%
[12]
  growth: 119%
[14]
  growth: 54%
[15]
  growth: 103%
[16]
  growth: 63.3%
[17]
  growth: 92.6%
[18]
  growth: 91.6%

## CCOC(=O)C1=C(C(F)(F)F)NC(=S)NC1CN1C(=O)c2ccccc2C1=O (stereo unspecified)
[1]
  growth: 87.5%
[2]
  growth: 116%
[3]
  growth: 103%
[4]
  growth: 106%
[6]
  growth: 111%
[7]
  growth: 118%
[8]
  growth: 99.7%
[19]
  growth: 119%
[9]
  growth: 115%
[10]
  growth: 101%
[11]
  growth: 92.9%
[12]
  growth: 90.2%
[13]
  growth: 113%
[14]
  growth: 101%
[15]
  growth: 93%
[16]
  growth: 104%
[17]
  growth: 110%

## O=c1[nH]c(=S)[nH]c(O)c1/C=C1\C=Nc2ccccc21
[1]
  growth: 82.5%
[2]
  growth: 90.5%
[3]
  growth: 110%
[4]
  growth: 79.5%
[5]
  growth: 54.2%
[6]
  growth: 91.5%
[8]
  growth: 107%
[19]
  growth: 78.8%
[9]
  growth: 108%
[10]
  growth: 99.4%
[11]
  growth: 99.5%
[12]
  growth: 64.5%
[14]
  growth: 70%
[15]
  growth: 43%
[16]
  growth: 94.2%
[17]
  growth: 80.5%
[18]
  growth: 92.3%

## COc1ccc(OC)c(Cn2cc3c(c2-c2ccccc2)CCc2cnoc2-3)c1
[1]
  growth: 60.8%
[2]
  growth: 78.8%
[3]
  growth: 57.5%
[4]
  growth: 22.7%
[6]
  growth: 56.4%
[7]
  growth: 50.8%
[8]
  growth: 66.6%
[19]
  growth: 35.9%
[9]
  growth: 94.7%
[10]
  growth: 16.6%
[12]
  growth: 64.7%
[13]
  growth: 80%
[14]
  growth: 71.8%
[15]
  growth: 22.8%
[16]
  growth: 54.9%
[17]
  growth: 79.5%
[18]
  growth: 50.7%

## O=[N+]([O-])c1ccc(-c2ncc(-c3ccc(O)cc3O)[nH]2)cc1
[1]
  growth: 105%
[2]
  growth: 102%
[3]
  growth: 116%
[4]
  growth: 109%
[5]
  growth: 88.5%
[6]
  growth: 124%
[7]
  growth: 44.9%
[19]
  growth: 112%
[9]
  growth: 143%
[10]
  growth: 95.6%
[11]
  growth: 218%
[12]
  growth: 104%
[14]
  growth: 101%
[16]
  growth: 118%
[17]
  growth: -43.6% (active)
[18]
  growth: 135%
